Screen size: about 340,000 compounds; about 4,500 (1.3%) were called active. Another 5% or so got no clear call; they are omitted. For the sample, actives were picked, then their nearest neighbours and some compounds at random. A number with no mark means an inactive call. The call rests on the fitted dose curve; in most records, active means well fitted inhibition curve with a large enough effect; inconclusive means small, poorly fitted or top-dose-only effect, or another doubt; inactive means no such curve, though single readings can be large or run the other way.
Biological target: DNA polymerase beta (Homo sapiens) (UniProt P06746)
Assay: qHTS Assay for Inhibitors of DNA Polymerase Beta
Details: Pol beta primer extension/strand displacement, fluorescence kinetic; series mostly up to 114 µM; activity change, negative = inhibition: at the top concentration
Outline: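 10 nM enzyme + cpd, 15 min RT; start with substrate 50 nM final; read 0 min and after 10 min RT. Corrected, normalized data; 4-parameter Hill curve fit.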
On the % scale 0 is the no-effect control and ±100 the full control effect; potency means the concentration at half of the fitted maximal effect.

Point of comparison: Cc1ccccc1-c1nc2scc(CCNC(=O)C(=O)Nc3ccc(F)cc3F)n2n1, “activity change, negative = inhibition” value -10.8%. Against it:
- Cc1ccc(Nc2ccc3cc(S(=O)(=O)N4CCCCC4)ccc3n2)cc1F — higher, 16.8%
- Cc1ccccc1OCCOc1ccc([N+](=O)[O-])cc1/C=N/n1cnnc1 — higher, 2.22%
- COc1ccccc1OCCOc1ccc(/C=C2\C(=N)N3N=C(C)SC3=NC2=O)cc1 — lower, -15.8%
- CSc1ccccc1NC(=O)CCS(=O)(=O)c1nc(-c2cccs2)cc(C(F)(F)F)n1 — higher, -1.2%
- COc1cccc(Cn2c(SCc3ccc(C(=O)N4CCCCC4)cc3)nc3ccncc32)c1 — higher, 55.1%
- COc1ccc(Cl)cc1S(=O)(=O)N1CCN(CC(=O)C(C)(C)C)CC1 — higher, -0.0725%
- N#Cc1ccsc1NC(=O)CN1CCN(S(=O)(=O)c2cc(Cl)ccc2Cl)CC1 — higher, -2.37%
- O=C(NCCc1ccccc1)c1ccc2c(c1)N(Cc1ccc(F)cc1)C(=O)c1ccccc1S2(=O)=O — higher, 8.98%
- CCc1ccc(NC(=O)COC(=O)c2cccs2)cc1 — higher, 0.301%
- NC(=O)c1ccc(NC(=O)COC(=O)C(Cc2ccccc2)NC(=O)c2ccccc2)cc1 (centres undefined) — higher, 21.6%
- Cc1cccc(NC(c2cccc(F)c2)c2ccc3ccc(C)nc3c2O)n1 (centres undefined) — lower, -16.3%
- Cc1ccc(-c2nc3cccc(C)n3c2Nc2ccc3c(c2)OCCO3)cc1 — higher, 26.9%
- COc1cccc(CNC(=O)c2ccc3c(c2)N(Cc2ccc(C(F)(F)F)cc2)C(=O)c2ccccc2S3)c1OC — higher, 0.414%
- O=C(Cn1cc(SCc2ccccc2)c2ccccc21)N1CCCCC1 — higher, 2.46%
- O=C(c1ccc(C(F)(F)F)cc1)C1CCCN(C(=O)c2csnn2)C1 (centres undefined) — higher, 3.97%
- COCC(=O)N1CCCC(C(=O)c2ccc(C(F)(F)F)cc2)C1 (centres undefined) — higher, 23.9%
- Cc1cc(Cl)ccc1OCC(=O)N(Cc1ccc(N(C)C)cc1)C1CCS(=O)(=O)C1 (centres undefined) — higher, 8.42%
- CCOC(=O)c1c(NC(=O)CSc2cn(CCNC(=O)c3cccc(C(F)(F)F)c3)c3ccccc23)sc2c1CCC2 — higher, 1.43%
- Cc1ccc(-n2ncc3c(NCCCn4ccnc4)ncnc32)cc1Cl — higher, 0.21%
- CCC(CC)C(=O)Nc1ccc(S(=O)(=O)Nc2nccs2)cc1 — higher, 17.1%
- O=C(Nc1ccc(S(=O)(=O)Nc2nccs2)cc1)c1cc(=O)[nH]c2ccccc12 — higher, 14.3%
- COc1ccc(CCNc2ncnc3c2cnn3-c2ccc(C)cc2)cc1 — higher, 6.86%
- COc1ccc(CNC(=O)C(Cc2ccccc2)n2cccc2)cc1 (centres undefined) — higher, -10.3%
- CCOC(=O)C(Cc1ccc(N)cc1)N1C(=O)c2ccccc2C1=O (centres undefined) — lower, -23.2%
- COc1cc(OC)cc(C(=O)Nc2c(C(=O)Nc3ccc(F)cc3)oc3ccccc23)c1 — higher, -2.89%
- CCOC(=O)c1ccc(N2C(=O)c3n[nH]c(-c4ccco4)c3C2c2ccc(O)cc2)cc1 (centres undefined) — higher, 22.2%
- CCn1cc(C(=O)NCc2ccc(C)cc2)c(=O)c2cc(S(=O)(=O)N3CCc4ccccc4C3)ccc21 — higher, 27.3%
- CCc1nnc(NC(=O)/C=C/c2ccc(C)o2)s1 — lower, -10.9%
- COc1ccc(OC)c(NC(=O)/C=C/c2ccc(C)o2)c1 — higher, 11%
- CCc1cc2c(-c3ccccc3)cc(=O)oc2c2c1OCN(Cc1ccc(C)cc1)C2 — higher, -8.79%
- O=S(=O)(c1ccc2nc(NCc3ccccc3Cl)ccc2c1)N1CCCCC1 — higher, 6.35%
- Brc1ccc2c(c1)NC(c1cccnc1)=NC(c1ccccc1)=N2 — higher, 19.1%
- CCc1ccc(CN(Cc2ccco2)C(=O)COc2ccc(Cl)c(C)c2)cc1 — higher, 0.226%
- N#Cc1c(-c2ccc(F)cc2)nc(-c2ccccc2)[nH]c1=O — higher, 1.71%
- O=c1[nH]c(SCc2cccc(F)c2)nc2ccccc12 — higher, 25%
- O=C(COC(=O)CNC(=O)c1ccco1)Nc1ccc(F)cc1 — higher, 3.11%
- CCN(CC)CCOC(=O)c1ccc(NC(=O)CNC(=O)c2ccccc2)cc1 — higher, 8.66%
- CCOC(=O)c1ccc(NC(=O)c2c(NCc3cccs3)sc3c2CCCC3)cc1 — higher, 1.84%

With COc1ccccc1OCCOc1ccc(/C=N/n2cnnc2)cc1 the Potency was 44.7 µM (active).
For O=C(CN1CCN(S(=O)(=O)c2cc(Cl)ccc2Cl)CC1)c1ccc(O)c(O)c1, the Potency was 3.16 µM (active).
In the case of O=C(COC(=O)[C@H](Cc1ccccc1)NC(=O)c1cccs1)Nc1cc(F)ccc1F, the Potency is reported as 79.4 µM (active).
For O=[N+]([O-])C(=c1ccc2c(c1)N1C3=C(CCCC3)CC3CCCCC31N=2)[N+](=O)[O-] (centres undefined), the Potency was 39.8 µM (active).
With Cc1cnc(C(=O)N2CCCC(C(=O)c3ccc(C(F)(F)F)cc3)C2)cn1 (centres undefined) the Potency was 14.1 µM (active).
In the case of O=C(Nc1ccc(S(=O)(=O)Nc2nccs2)cc1)c1cc(-c2ccncc2)nc2ccccc12, the Potency is reported as 15.8 µM (active).
Cc1ccc(C)n1C(Cc1ccccc1)C(=O)O (centres undefined) was tested, and the Potency was 10 µM (active).
With Cc1ccc(/C=C/C(=O)Nc2ccc([N+](=O)[O-])c(NC(=O)/C=C/c3ccc(C)o3)c2)o1 the Potency was 11.2 µM (active).
With N#Cc1c(-c2ccccc2)nc(SCc2cccc(C(F)(F)F)c2)[nH]c1=O the Potency was 79.4 µM (active).
CCOC(=O)c1ccc(NC(=O)CNC(=O)c2ccco2)cc1 was tested, and the Potency was 56.2 µM (active).

Reference: PubChem BioAssay AID485314 (National Center for Advancing Translational Sciences (NCATS), 2010)
